Most compounds without a hit are left out; they make up all but 19% or so of the library.
DT40 TDP1 no CPT = qHTS for Inhibitors of human tyrosyl-DNA phosphodiesterase 1 (TDP1): qHTS in cells in absence of CPT; DT40 Tdp1-/- hTDP1 cells, no CPT, ATP luminescence, 48 h; Potency, µM (highest dose often 46.2 µM), inactives show at the top dose activity change, negative = growth inhibition, most hits filed as inhibitors; hit rate 15% among 420,000; further: nearly all actives have a fitted effect of over 55% in size
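Luminescent ATP content (CellTiter-Glo) served as the growth readout. Knockout chicken DT40 cells expressing human TDP1 were exposed to compounds without camptothecin for a minimum 48 hr at 37 °C.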
RORgamma inh = qHTS for inhibitors of ROR gamma transcriptional activity; hit rate 5.4% among 310,000; Potency, µM (series often up to 53.6 µM), without a hit: at the top dose activity change, negative = inhibition, actives largely listed as inhibitors; Nuclear receptor ROR-gamma (Mus musculus), P51450; AID 2551, 2010; Drosophila S2 Gal4-RORgamma UAS-luciferase reporter, 20 h; further: nearly all actives have a fitted effect of over 60% in size
Target sequence (P51450 whole entry, looked up, the tested form may be a part): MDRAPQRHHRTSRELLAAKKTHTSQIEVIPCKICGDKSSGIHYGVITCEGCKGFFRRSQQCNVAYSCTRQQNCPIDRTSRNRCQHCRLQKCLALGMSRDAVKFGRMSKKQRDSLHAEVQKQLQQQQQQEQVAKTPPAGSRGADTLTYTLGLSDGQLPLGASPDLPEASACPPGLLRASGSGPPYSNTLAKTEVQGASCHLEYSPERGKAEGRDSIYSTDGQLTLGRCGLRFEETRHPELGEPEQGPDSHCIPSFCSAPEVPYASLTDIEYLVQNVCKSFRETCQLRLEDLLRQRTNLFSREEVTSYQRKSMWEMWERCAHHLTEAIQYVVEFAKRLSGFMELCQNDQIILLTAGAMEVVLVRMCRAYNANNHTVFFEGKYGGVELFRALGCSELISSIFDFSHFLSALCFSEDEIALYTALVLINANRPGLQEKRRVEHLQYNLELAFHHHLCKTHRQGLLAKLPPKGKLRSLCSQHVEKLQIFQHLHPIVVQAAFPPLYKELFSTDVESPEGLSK
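In this cell-based reporter format, copper sulfate (700 uM final) drives Gal4–ROR gamma fusion expression from a metallothionein promoter in Drosophila Schneider cells; compounds preincubated 1 hr, reporter read after 20 hr at ambient temperature.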
TDP1 block = qHTS Assay for Inhibitors of Tyrosyl-DNA Phosphodiesterase (TDP1) | Tyrosyl-DNA phosphodiesterase 1 (Homo sapiens), Q9NUW8 | recombinant TDP1, AlphaScreen DNA substrate cleavage | Potency, µM (doses to about 130 µM), for inactives: at the top dose activity change, negative = inhibition, hits mostly inhibitors | hit rate 0.28% among 350,000; further: nearly all actives have a fitted effect of over 40% in size
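Steps: enzyme plus compound, 15 min RT; add biotin/phosphotyrosine-FITC oligonucleotide (15 nM final), react 5 min; add donor/acceptor beads (10 ug/ml final), 10 min; read AlphaScreen. Tdp1 at 1 nM final.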
DT40 TDP1 CPT = qHTS for Inhibitors of human tyrosyl-DNA phosphodiesterase 1 (TDP1): qHTS in cells in presence of CPT. chicken DT40 Tdp1-/-;hTDP1 cells + 20 nM CPT, ATP luminescence, 48 h. Potency, µM (top dose mostly 46.2 µM), for inactives: at the top dose activity change, negative = growth inhibition, hits mostly inhibitors. hit rate 12% among 420,000. AID 686979, 2013; further: nearly all actives have a fitted effect of over 55% in size
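Chicken DT40 Tdp1-/- cells complemented with human TDP1, 400 cells/well, exposed to compounds plus 20 nM camptothecin for at least 48 h at 37 C; viability read as ATP content by CellTiter-Glo luminescence.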
VP16 counter = VP16 counterscreen qHTS for inhibitors of ROR gamma transcriptional activity; Potency, µM (titrated, usually from 53.6 µM), for inactives: at the top dose activity, negative = inhibition, actives largely listed as inhibitors; Drosophila S2 Gal4-VP16 UAS-luciferase, luminescence, 20 h; hit rate 3.5% among 310,000;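 further: Gal4-VP16 expression switched on by copper sulfate through the metallothionein promoter; nearly all actives have a fitted effect of over 50% in size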
Active calls of the source: *; u = inconclusive; x = no result shown; [ ] = dose if it differs, or a comment. The call rests on the fitted dose curve; in most records, active means well fitted curve in the direction sought with a large enough effect; inconclusive means small, poorly fitted or top-dose-only effect, or another doubt; inactive means no such curve, though single readings can be large; an effect the other way counts as inactive or inconclusive. On the % scale 0 is the no-effect control and ±100 the full control effect; potency means the concentration at half of the fitted maximal effect.

SMILES	DT40 TDP1 no CPT	RORgamma inh	TDP1 block	DT40 TDP1 CPT	VP16 counter
CCSc1ccc2c(c1)N(CCCN1CCN(C)CC1)c1ccccc1S2	u	8.3%[2.98 µM]	22.6%[21 µM]	25.9µM*	0.7%[17 µM]
Cc1sc(NC(=O)C(C)C)c(C(=O)Nc2ccccc2)c1C	14.6µM*	27.2%	1.0%	u	7.6%
COc1ccc(C(CNC(=O)c2ccc(S(=O)(=O)N3CC(C)CC(C)C3)cc2)N(C)C)cc1 (centres undefined)	29.1µM*	x	3.4%	u	x
CCOC(=O)c1c(C)[nH]c(CCC(=O)Nc2ccc(C)c(F)c2)c1C	14.6µM*	x	5.4%	20.6µM*	x
NC(=S)N/N=C/c1cccnc1	-2.9%	10.5%	3.2%	13.3%	3.2%
CC1=NN(C(=O)Cn2nc([N+](=O)[O-])cc2C)C(O)(C(F)(F)F)C1 (centres undefined)	-17.7%	10µM*	4.7%	-5.8%	u
COc1ccc(CCC(=O)NCC(c2ccco2)N2CCc3ccccc32)cc1 (centres undefined)	23.1µM*	x	x	18.4µM*	x
C=CCNc1sc(C(=O)C(C)(C)C)c(N)c1C#N	-26.5%	-40.9%	4.6%	-13.2%	-13.4%
CC(C)(C)n1nnnc1C(c1cccs1)N(Cc1ccc(Cl)cc1)CC1CCCO1 (centres undefined)	16.4µM*	u	-4.1%	20.6µM*	u
COc1ccc(Cn2ccc(=O)c(Cc3c(Cl)cccc3Cl)c2C)cc1	u	15.8µM*	9.3%	-25.4%	15.8µM*
O=c1[nH]c2cc3c(cc2cc1CN(CCc1ccccc1)C(=S)NCCCN1CCOCC1)OCCO3	20.6µM*	x	x	u	x
CCC(=O)Nc1c(C#N)c2nc3ccccc3nc2n1C1CCCCC1	-14.1%	13.9%	0.0%	-4.5%	3.1%
CN(C)c1cccc(NC(=O)C2Cc3c(-c4cccnc4)ccnc3O2)c1 (centres undefined)	0.2%	x	x	8.4%	x
CCc1ccc2c(c1)c(=O)c(S(=O)(=O)c1ccc(F)cc1)cn2CC(=O)Nc1ccc(C)cc1C	6.51µM*	x	1.3%	u	x
Cc1ccc(C)c(CSc2nc3ccncc3n2Cc2nc(-c3ccccc3Cl)oc2C)c1	u	x	7.6%	20.6µM*	x
COc1ccc(C(=O)/C=C/c2ccc(OC)c(COc3ccccc3F)c2)cc1	u	-26.2%	1.1%	25.9µM*	4.2%
O=c1c(S(=O)(=O)c2ccc(Cl)cc2)cn(Cc2cccc(F)c2)c2ccc(F)cc12	u	11.4%	1.9%	u	-1.3%
O=C(NCCc1ccc(F)cc1)Nc1ccc([N+](=O)[O-])cc1	16.4µM*	u	4.6%	29.1µM*	-7.5%
COc1ccc(-c2noc(N3CCN(c4cccc(C)c4C)CC3)n2)cc1OC	7.31µM*	x	5.0%	18.4µM*	x
O=C(COC(=O)CNC(=O)c1cccs1)Nc1ccc(C(F)(F)F)cc1[N+](=O)[O-]	-22.6%	x	2.4%	-0.4%	x
COC(=O)c1cc(S(=O)(=O)Nc2c(C)cccc2C)cn1C	-13.7%	-27.5%	x	-0.7%	-6.8%
CCOC(=O)c1sc2ncc([N+](=O)[O-])cc2c1N	-16.0%	34.0%	7.1%	-16.6%	-5.0%
Cc1cccc(C)c1NC(=O)C(C1CC1)n1c(-c2ccc(=O)[nH]c2)nc2ccccc21 (centres undefined)	-0.7%	x	x	1.9%	x
COC(=O)c1cc(=O)nc2sc(-c3ccc(F)cc3)nn12	u	-6.2%	5.2%	23.1µM*	5.3%
Cc1cc(=O)c2cc(Cl)ccc2[nH]1	5.17µM*	9.1%	-2.5%	5.17µM*	-8.9%
SMILES	DT40 TDP1 no CPT	RORgamma inh	TDP1 block	DT40 TDP1 CPT	VP16 counter
COc1ccc(NC(=O)NC2CCN(C(C)C)CC2)c(OC)c1	-7.3%	-20.9%	0.0%	-26.1%	-9.6%
O=C(Cc1ccccc1)NCc1n[nH]c(=S)n1-c1ccccc1	4.1%	-33.5%	0.0%	17.6%	13.6%
CN(C)CCCN1C(=O)C(O)=C(C(=O)c2cccs2)C1c1cccc([N+](=O)[O-])c1 (centres undefined)	x	18.7%	2.6%	x	-2.8%[10 µM]
COc1cc(-c2cnc3c(NC(C)=O)cc(-c4cccc(C(=O)NCCO)c4)cn23)cc(OC)c1OC	10.3µM*	x	x	16.4µM*	x
Cn1c(=O)n(C)c2cc(NS(=O)(=O)c3ccc(Br)s3)ccc21	u	13.8%	2.5%	u	-2.8%
CCn1c(O)c(N=N)c2ccccc21	4.1%	15.7%	2.4%	20.4%	-19.2%
CN(C)c1ccc(/C=C2\CCC/C(=C\c3ccccc3)C2=O)cc1	u	34.9%	4.1%	u	-26.8%
Cn1ccnc1SCc1cn2cc(Br)ccc2n1	-15.8%	11.2µM*	-2.0%	-1.1%	10µM*
O=c1[nH]c2ccccc2n2c(C(F)(F)F)nnc12	-3.1%	-25.2%	x	-3.6%	-2.2%
COc1ccc(NC(=O)C2Cc3c(-c4cccc(NC(C)=O)c4)ccnc3O2)cc1 (centres undefined)	3.26µM*	x	x	3.66µM*	x
COc1cccc(NC(=O)Nc2nnc(CC(=O)NCc3ccccc3)s2)c1	-20.7%	10.3%	2.5%	u	3.3%
CCN1CCc2c(sc(N)c2C#N)C1	23.1µM*	1.6%	4.1%	u	3.0%
COc1cc2oc(=O)cc(-c3ccc(-c4cccc(N)c4)cc3)c2c(OC)c1OC	x	-36.5%	8.2%	x	7.3%
CCCCNc1c(-c2ccc(-c3ccc(C(C)=O)cc3)c(OC)c2)nc2cnccn12	u	x	x	10.3µM*	x
O=C(c1cnn2c1NC(=C1CC1)C=C2C(F)F)N1CCc2ccccc21	11.2µM*	x	x	11.2µM*	x
CCCCNC(=O)c1onc(CSc2ccccc2F)c1C(=O)O	-6.9%	9.3%	5.1%	-0.9%	-1.6%
O=c1[nH]c(CSc2nnc3ccccn23)nc2cc(C(F)(F)F)ccc12	x	14.8%	0.0%	x	2.2%
OCCNCc1cc(Br)ccc1OCc1ccc(F)cc1	u	16.0%	-4.8%	u	-7.2%
COCCCNC(=O)Cn1c(=O)n(Cc2ccc(F)cc2)c(=O)c2sccc21	-0.3%	-17.4%	x	12.3%	1.0%
CC(=O)c1cc2c(cc1NS(=O)(=O)c1ccccc1Br)OCO2	-27.4%	33.4%	9.1%	-7.1%	-5.6%
N#Cc1ccc(C(=O)Nc2nnc(-c3ccccn3)o2)cc1	u	1.26µM*	2.7%	u	0.891µM*
